The whole screen tested about 310,000 compounds, of which about 14,000 (4.5%) showed an effect of 50% or more. Effects have a minus sign here. This is one part of a sample in which strong results are shown more often than they occur.
Molecular target: human ether-à-go-go-related gene (hERG) potassium channel (human, UniProt Q12809)
Test: primary screen, population patch clamp on CHO cells stably expressing hERG; higher = less effect of the substance
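Further: peak tail current of the secondary pulse compared with the same well before compound.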

Sequence of human ether-à-go-go-related gene (hERG) potassium channel (Q12809 whole entry, looked up): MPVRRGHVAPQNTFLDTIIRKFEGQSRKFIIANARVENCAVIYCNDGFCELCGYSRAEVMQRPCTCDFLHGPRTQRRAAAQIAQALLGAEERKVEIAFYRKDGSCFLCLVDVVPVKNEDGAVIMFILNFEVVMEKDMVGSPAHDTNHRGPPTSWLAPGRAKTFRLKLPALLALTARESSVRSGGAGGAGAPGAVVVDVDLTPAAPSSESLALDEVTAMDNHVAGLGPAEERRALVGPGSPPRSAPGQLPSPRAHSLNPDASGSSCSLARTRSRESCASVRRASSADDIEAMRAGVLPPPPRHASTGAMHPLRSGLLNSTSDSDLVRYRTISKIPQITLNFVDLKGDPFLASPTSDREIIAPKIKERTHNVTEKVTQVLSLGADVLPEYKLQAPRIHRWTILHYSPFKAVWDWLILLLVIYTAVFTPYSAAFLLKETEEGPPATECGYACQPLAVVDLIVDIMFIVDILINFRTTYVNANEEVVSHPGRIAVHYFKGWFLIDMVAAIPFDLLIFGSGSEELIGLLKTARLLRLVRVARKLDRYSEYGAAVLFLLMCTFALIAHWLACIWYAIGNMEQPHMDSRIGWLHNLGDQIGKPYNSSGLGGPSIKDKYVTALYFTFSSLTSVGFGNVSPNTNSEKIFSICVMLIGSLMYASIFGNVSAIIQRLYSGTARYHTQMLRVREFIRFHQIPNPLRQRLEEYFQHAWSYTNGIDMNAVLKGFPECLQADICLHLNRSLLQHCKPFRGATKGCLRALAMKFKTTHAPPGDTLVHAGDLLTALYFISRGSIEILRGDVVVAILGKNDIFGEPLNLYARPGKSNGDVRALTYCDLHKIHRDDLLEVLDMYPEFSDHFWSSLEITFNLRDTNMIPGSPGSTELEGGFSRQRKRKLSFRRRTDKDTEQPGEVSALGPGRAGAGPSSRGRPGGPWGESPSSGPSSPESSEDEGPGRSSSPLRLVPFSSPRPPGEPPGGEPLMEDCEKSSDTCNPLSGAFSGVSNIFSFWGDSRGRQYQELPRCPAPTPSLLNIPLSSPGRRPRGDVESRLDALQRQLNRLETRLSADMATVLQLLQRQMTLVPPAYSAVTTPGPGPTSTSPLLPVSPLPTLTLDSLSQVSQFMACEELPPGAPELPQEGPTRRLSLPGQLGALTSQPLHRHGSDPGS

SMILES	hERG current change (%, negative = inhibition) at 10uM [%]
N/C(=N\OC(=O)COc1ccc2ccccc2c1Br)c1ccncc1	5.98
CN(CC(=O)NCc1cccs1)S(=O)(=O)c1cccc2nsnc12	0.981
CC(C)Oc1ccc(CN2CCC(n3nccc3NC(=O)c3cccnc3)CC2)cc1	-70.4
COc1cc(OC)c2nc(C)c3c(c2c1)N(c1ccc(O)cc1)CC3	-72.1
COc1cc(CC(=O)NCC2CCCCC2)cc(OC)c1OC	19.6
CC12CCC(=O)N1c1ccccc1C(=O)N2c1ccccc1 (stereo not shown)	-9.9
C=C(C)c1cccc(C(C)(C)NC(=O)NC2CCN(Cc3ccccc3)CC2)c1.Cl	-55.5
CCC(=O)OC1(C)C(=O)C=C2C=C(CCCCNC(=O)OC(C)(C)C)OC=C2C1=O (stereo not shown)	6.58
CCOP(=S)(OCC)Oc1cc(C)oc(=O)c1Cl	19.6
Cc1nc2c3ccccc3nc(NNC(=O)CCC(=O)N3CCN(c4ccc(F)cc4)CC3)n2n1	-53.2
NNC(=O)CCN1CCN(C(c2ccccc2)c2ccccc2)CC1	-7.7
O=C(NCCc1ccccc1)C1CCC(=O)N(Cc2ccc(Cl)cc2)C1 (stereo not shown)	-20.5
CCCC(=O)Nc1ccc2c(c1)nc(CCN1CCN(c3ccccn3)CC1)n2C	-25.5
Cc1nc(C)n(C(C)CNS(=O)(=O)c2ccc(Cl)cc2)n1 (stereo not shown)	13.9
Cc1csc(NC(=O)c2ccc(Cl)cc2[N+](=O)[O-])n1	-64.8
CC(=O)c1ccc(N(C(=O)Cc2c[nH]c3ccccc23)C(C(=O)NC2CCCCC2)c2cccs2)cc1 (stereo not shown)	7.81
CCCCNC(=O)N1CCN(c2ccccc2OCC)CC1	-0.115
O=C(c1ccc(-c2ccccc2)c(F)c1)C1CCCN(CCCn2cccn2)C1 (stereo not shown)	-69.6
COc1ccc2c(c1OC)C(=O)N(c1ccc(O)cc1)C2	13.5
CC(C)=CCN1CCN(Cc2cc(F)ccc2-n2nc(C)cc2C)CC1CCO (stereo not shown)	-25
Cc1cccc(NC(=O)CN2CCC(C(=O)c3ccc4c(c3)OCCO4)CC2)c1	-54.2
COc1ccc(CNC(=O)C[C@H]2C(=O)N(c3ccccc3)C[C@@H]2Cc2ccccc2)cc1	-49.4

SMILES	hERG current change (%, negative = inhibition) at 10uM [%]
CCOc1ccc(C2=Nn3c(nnc3-c3ccc(OC)cc3)SC2)cc1	-16
CCS(=O)(=O)Nc1ccc(C2=NN(C(=O)c3ccco3)C(c3ccc(C)cc3)C2)cc1 (stereo not shown)	-21
COC(=O)c1sccc1NC(=O)C1CCCCC1C(=O)O (stereo not shown)	14.7
Cc1occc1-c1nnc(SCC(=O)NCCc2ccccc2)n1C(C)c1ccccc1 (stereo not shown)	-31.8
O=C(Nc1cc(-c2nn(CC(=O)N3CCCCC3)c(=O)c3ccccc23)ccc1N1CCOCC1)c1ccc(Cl)cc1	-52.6
Cc1ccsc1C(=O)N1CCN(c2ncc(C(F)(F)F)cc2Cl)CC1	-21
Cc1cccc(-c2ncc(CN3CCN(CC(C)C)C(CCO)C3)cn2)c1 (stereo not shown)	-47.9
CCOc1ccc2c(c1)sc(N)[n+]2Cc1cc(C)cc2cccnc12.[Br-]	-74.9
O=C(CN1CCCCCC1)NN(Cc1ccccc1)c1ccccc1.O=C(O)C(=O)O	-72.3
FC(F)(F)c1ccc(N2CCN(c3cc(-c4ccccc4)nc4ncnn34)CC2)nc1	-65.1
Cc1cc(C)n2nc(C(=O)OCC(=O)Nc3ccc4c(c3)OCCO4)nc2n1	3.56
CCOc1ccc(CCNC(=O)c2cccc(C#N)c2)cc1OCC	-6.55
Cc1ccc(C)c2sc(N)nc12	22.6
O=C(NC1CCN(Cc2ccc(Cl)c(Cl)c2)CC1)c1ccccc1	-18.3
N#CCSc1nnc(-c2ccccc2O)n1Cc1ccccc1	5.13
Cc1ccc2nc(SCC(=O)Nc3ccc4c(c3)CCC4)[nH]c2c1	8.84
CC1(O)N(Cc2ccccc2)C(=O)OC12CCCCC2 (stereo not shown)	9.89
Cc1ccc2[nH]c(=O)c(C(c3nnnn3CCc3ccccc3)N3CCOCC3)cc2c1 (stereo not shown)	-10.5
COc1ccc(C2Nc3ccccc3C(=O)N2NS(=O)(=O)c2ccccc2)cc1OC (stereo not shown)	13.5
CN(C)C(CNc1ccc(S(C)(=O)=O)cc1[N+](=O)[O-])c1ccccc1 (stereo not shown)	-12.6
C#Cc1ccc([C@H]2C=C(C(=O)N3CCOCC3)O[C@@H](OCC)[C@@H]2CCCO)cc1	6.65
COC(=O)c1sc(NC(=O)c2cnccn2)c(C(=O)OC)c1C	18.7

SMILES	hERG current change (%, negative = inhibition) at 10uM [%]
CCOc1cc(CN2CCN(c3cccc(C(F)(F)F)c3)CC2)ccc1OC	-16.6
Cc1nc2cc(-c3cccc(F)c3)nn2c(C)c1CCC(=O)N1CCC2(CC1)OCCO2	-37.5
O=C(NCc1nnc(SCC(=O)N2CCN(c3ccccc3)CC2)o1)c1ccc(F)cc1	-5.96
Cc1cccc(Cn2c(N3CCN(C)CC3)nc3c2c(=O)[nH]c(=O)n3C)c1	-50.7
c1cncc(N=c2scc(-c3cccc4ccccc34)n2CCCn2ccnc2)c1	-56.5
CCOc1ccc(N2CC(C(=O)NCc3ccccc3)CC2=O)cc1 (stereo not shown)	-12.3
Fc1ccc(/C=N/c2c(-c3ccc(F)cc3)nc3n2CCS3)cc1	-4.46
CCOC(=O)C1(CCOc2ccccc2)CCN(Cc2ccc(C)s2)CC1	-89.8
O=C(COc1ccc(-c2ccccc2)cc1)N/N=C/c1cccnc1	7.95
O=C(c1cccc([N+](=O)[O-])c1)N1CCCN(C(=O)c2cccc([N+](=O)[O-])c2)CC1	-42
CCOC(=O)NC(Nc1sc2c(c1C(=O)OC)CCN(C)C2)(C(F)(F)F)C(F)(F)F	-13.2
COc1ccc(N2CCN(CCOc3ccc4c(C)cc(=O)oc4c3)CC2)cc1	-26.1
COc1ccc(Nc2nc(C(=O)NCc3ccco3)cs2)cc1	-14.4
CC(=O)Nc1ccc(C(=O)CS(=O)(=O)c2ccc(C)cc2)cc1	-11.5
C=CCc1ccc(OCCCCNC(C)CC)c(OC)c1.O=C(O)C(=O)O (stereo not shown)	-39.3
C(=N\C(/N=C/c1ccco1)c1ccco1)/c1ccco1	-5.1
COCCN(C(=O)COC(=O)c1sccc1C)c1c(N)n(Cc2ccccc2)c(=O)[nH]c1=O	15.4
Cc1ccc(S(=O)(=O)N2CCN(Cc3ccccc3)CC2)cc1	-9.58
Cc1ccc(S(=O)(=O)N2c3ccccc3OCC2c2ccccc2)cc1 (stereo not shown)	23
COc1ccccc1-n1cnc2c(c1=O)c1nc3ccccc3nc1n2-c1ccc(C)cc1	-19.7
Cc1cccc(-c2nc(CN3CCCC(C(=O)NC4CCCCC4)C3)c(C)o2)c1 (stereo not shown)	-60.4
O=C(NCCc1ccccc1)c1ccc(Cl)c(S(=O)(=O)N2CCCC2)c1	-23.1

SMILES	hERG current change (%, negative = inhibition) at 10uM [%]
CCOc1ncccc1C(=O)OCC(=O)Nc1ccc2c(c1)OCO2	12.6
CC(NC(=O)[C@H](C)NC(=O)c1ccco1)c1ccc(S(N)(=O)=O)cc1 (stereo partly shown)	18.9
COc1cc(COCC(O)CN2CCN(Cc3ccc4c(c3)OCO4)CC2)cc(OC)c1OC.Cl (stereo not shown)	-0.319
CN1CCN(C(c2cccc(Cl)c2)c2ccccc2Cl)CC1.O=C(O)/C=C\C(=O)O (stereo not shown)	-73.1
Cc1nn(CC(=O)Nc2ccc(C(=O)N3CCCC3)cc2)c(=O)c2ccccc12	-1.72
Cl.N=c1sccn1CC(=O)Nc1cccc2ccccc12	2.9
O=[N+]([O-])c1cc(Cl)cc(/C=N/NC(=S)Nc2ccc(S(=O)(=O)N3CCOCC3)cc2)c1O	14.3
CN1CCN(c2ccccc2NC(=O)c2ccc([N+](=O)[O-])o2)CC1	-69.6
COc1ccc(N2CC(C(=O)Nc3ccccc3C(=O)NC3CC3)CC2=O)cc1 (stereo not shown)	-38.8
O=C(C1COc2ccccc2O1)N1CCN(c2nc3c(F)cc(F)cc3s2)CC1 (stereo not shown)	-16.6
CC(=O)Nc1ccc2nc(NC(=O)C(Cl)(Cl)Cl)sc2c1	31.1
Cc1cccc(NC(=O)CSCC(=O)N2CCN(Cc3ccc4c(c3)OCO4)CC2)c1	-23.3
CCOC(=O)c1cccc(P(=O)(C(C)(C)C)C(C)(C)C)c1	17.1
O=C(OCC(=O)N1CCN(c2ccccc2)CC1)c1cc(Cl)ccc1[N+](=O)[O-]	-37
N#Cc1ccsc1NC(=O)COc1ccc(-c2nnco2)cc1	1.95
Cc1ccc(C(=O)c2ccc(N3CCOCC3)c(F)c2)cc1	-22
Cc1cc(NC(=O)CSCc2ccc([N+](=O)[O-])cc2)no1	-1.21
O=C(Nc1ccc2c(c1)OCO2)c1ccccc1SCC(=O)N1CCCC1	5.23
COc1ccc(/C(C)=N/NC(=O)c2ccccc2OCc2ccccc2)c(OC)c1	11.2
O=C(c1ccccc1F)N1CCN(Cc2nc3sc4c(c3c(=O)[nH]2)CCCC4)CC1	-81.6
OCCOCCn1c(-c2ccccc2)nc(=S)c2c1CCCC2	9.34
Cl.OC(COc1ccc(F)cc1)CN1CCN(c2ccccc2F)CC1 (stereo not shown)	-66.6

— article PMC4336329 (PLoS ONE, 2015)
